High-throughput results: PubChem BioAssay, National Center for Advancing Translational Sciences (NCATS)
Tb PYK inh: T. brucei pyruvate kinase inhibition; AID 624173; actives 0.12% (n = 410,000); Q57TT1; Potency, µM (titrated, usually from 76.8 µM), without a hit: top-dose activity, negative = inhibition, hits mostly inhibitors; TbPYK enzyme, Kinase-Glo Plus ATP luminescence, 45 min; note: potency is the fitted concentration of half-maximal effect; % is set by controls: 0 for no effect and ±100 for the full control effect; nearly all actives have a fitted effect of over 50% in size
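Screened from lowest to highest concentration, compounds were pinned into TbPYK/substrate mixtures, and ADP (130 uM final) was added. Plates sat at room temperature for 45 min prior to Kinase-Glo Plus detection by luminescence.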
Cycloheximide cs: counter-screen for Shiga toxin inhibitors: cycloheximide protein synthesis inhibition; cell reporter, cycloheximide protein synthesis inhibition counterscreen; max response, %; actives 12% (n = 300,000); AID 2314; in the data active = max response mostly above about 13%, no sharp cut-off; inactive = mostly below about 14%; note: read at 38.3 µM for the half of the compounds with a filed dose; 0% is about no effect
RE007 growth inh: less growth of the S. pombe RE007 Vpr strain; S. pombe RE007 Vpr strain, BacTiter-Glo ATP luminescence, 24 h; Potency, µM (series often up to 92.2 µM), for the others: at the top dose activity change, negative = less growth, hits mostly inhibitors; actives 0.21% (n = 360,000); active = well fitted falling curve with a large enough effect; inconclusive = small, poorly fitted or top-dose-only effect; inactive = no such curve, though single readings can be large or run the other way; note: potency is the fitted concentration of half-maximal effect; % is set by controls: 0 for no effect and ±100 for the full control effect; nearly all actives have a fitted effect of over 50% in size
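Fission yeast strain RE007, carrying one chromosomally integrated HIV-1 vpr copy, was seeded at OD 0.01 in PMG+AL medium with 23 nL pinned compound. After 24 h at 30 °C and 99% humidity, viability was read by BacTiter-Glo luminescence.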
Giardia FBPA inh: inhibitors of Giardia lamblia fructose-1,6-bisphosphate aldolase; A8B2U2; purified Giardia FBPA; Potency, µM (titrated, usually from 59.6 µM), for inactives: at the highest dose activity, negative = inhibition, usual class: inhibitors; actives 0.71% (n = 290,000); note: potency is the fitted concentration of half-maximal effect; % is set by controls: 0 for no effect and ±100 for the full control effect; nearly all actives have a fitted effect of over 55% in size
Target sequence (A8B2U2 whole entry, looked up): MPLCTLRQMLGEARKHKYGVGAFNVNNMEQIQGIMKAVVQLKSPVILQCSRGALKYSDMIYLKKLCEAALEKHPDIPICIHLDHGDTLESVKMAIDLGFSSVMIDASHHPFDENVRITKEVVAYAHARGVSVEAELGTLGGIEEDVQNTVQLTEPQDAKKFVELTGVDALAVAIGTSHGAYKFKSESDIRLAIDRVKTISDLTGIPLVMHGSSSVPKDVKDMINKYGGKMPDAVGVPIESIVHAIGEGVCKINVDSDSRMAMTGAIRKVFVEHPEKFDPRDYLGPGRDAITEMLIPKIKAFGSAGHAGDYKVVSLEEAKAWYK
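40 nM FBPA preincubated 10 min at RT with compound (up to 57.5 uM final), then substrate plus GAPDH/TPI/NAD/arsenate coupling and diaphorase/resazurin added. Fluorescence read after 20 min at RT, 525/598 nm.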
LmPK inh: blocks Leishmania mexicana pyruvate kinase activity. Q27686. purified LmPK, Kinase-Glo ATP luminescence, 1 h. Potency, µM (highest dose often 57.5 µM), without a hit: top-dose activity change, negative = inhibition, usual class: inhibitors. actives 0.37% (n = 290,000); note: potency is the fitted concentration of half-maximal effect; % is set by controls: 0 for no effect and ±100 for the full control effect
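Kinase-Glo luminescence read after 1 h RT reaction of 0.1 nM LmPK with 0.5 mM PEP and 0.1 mM ADP. Activity scaled between uninhibited and enzyme-free controls.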
Shiga toxin inh: blocks Shiga toxin action in Vero cells; inhibition, % at 38.7 µM; actives 9.2% (n = 290,000); Vero cells, Shiga toxin protein synthesis inhibition reporter; in the data active = inhibition mostly above about 28%, no sharp cut-off; inactive = mostly below about 43%; note: 0% is about no effect
Active calls of the source: *; i = inactive; u = inconclusive; x = no result shown; + = active, no number; [ ] = remark or other dose. Many of the other results were omitted from the sample, so hits are more common in it than they were. Unless noted, calls come from the whole dose curve; as a rule, active = well fitted curve in the direction sought with a large enough effect; inconclusive = small, poorly fitted or top-dose-only effect, or another doubt; inactive = no such curve, though single readings can be large; an effect the other way counts as inactive or inconclusive.

SMILES | Tb PYK inh | Cycloheximide cs | RE007 growth inh | Giardia FBPA inh | LmPK inh | Shiga toxin inh
COc1ccc(/C=N/OCC(=O)Nc2nc3ccccc3s2)cc1 | -2% | 34* | 14% | 0% | -2% | +
CN1CCc2nc(NC(=O)COc3ccc4ccccc4c3)sc2C1 | -10% | 6 | -6% | -5% | 3% | 24
COc1cccc(OCc2cc(C(=O)N3CCN(C)C(c4ccccc4)C3)no2)c1 (centres undefined) | 0% | 32* | -5% | x | -2% | 77*
O=C(CSc1nc2ccccc2[nH]1)NCc1ccccc1 | 1% | 36* | 10% | 9% | -2% | 68*
CC(=O)c1ccc(NS(=O)(=O)c2ccc(-n3cccn3)cc2)cc1 | -17% | x | x | x | x | x
C/C(=N\NC(=O)c1cc(C)oc1C)c1ccc(N2CCOCC2)cc1 | 1% | 37* | 1% | -1% | 0% | 54*
CCOCCCNC(=O)C1CCCN(Cc2nc(-c3ccc(CC)cc3)oc2C)C1 (centres undefined) | 2% | x | x | x | x | x
COc1ccccc1CNC(=O)c1cccc(-c2ccccc2OC)n1 | x | 12 | x | 3%[89.2 µM] | x | i
COc1cc(Br)c(C2CC(=O)Nc3cc(OC)c(OC)c(OC)c32)cc1OC (centres undefined) | -3% | x | x | x | x | x
CC1(C)Cc2c(cnn2-c2cccc(F)c2)C(NC(=O)CN2CCCC2=O)C1 (centres undefined) | 3% | 11* | 9% | 8% | -1% | 11*
Cc1ccccc1COc1ccc(/C=N/NC(=O)c2nnn(-c3nonc3N)c2CN2CCC(C)CC2)cc1 | -3% | 21* | -10% | -27% | 4% | 24
CC(C)(C)C(=O)N1CCN(c2nc3ccc(Br)cc3s2)CC1 | 4% | 23* | -17% | x | -8% | 31*
O=C(CSc1nnc(-c2ccco2)n1Cc1ccccc1)c1ccc(F)cc1 | -26% | 36* | 18% | -2% | 5% | 60*
Cc1ccc(-c2csc(NC(=O)c3cccc(S(=O)(=O)N4CCN(C)CC4)c3)n2)cc1 | 0% | -2 | -4% | -10% | -1% | -3
CCOc1ccccc1NC(=O)C(=O)c1cc(C)n(-c2cccc(C)c2C)c1C | -7% | x | x | x | x | x
CCn1c(SCC(=O)Nc2nccs2)nnc1-c1ccccc1 | 3% | -3 | 10% | -4% | -1% | 14
O=C(CSc1ncn(-c2ccccc2)n1)Nc1nncs1 | -3% | -1 | 2% | 2% | -1% | -9
O=C1c2ccccc2C(=O)N1CCc1c[nH]c2ccc(O)cc12 | -3% | 34* | -4% | -7% | 2% | 46
C=CCNCCOc1ccc(C)cc1[N+](=O)[O-] | 4% | 3 | -4% | u | -7% | 7
CCCCC(=O)Nc1nnc(SCc2cc(=O)n3cc(C)ccc3n2)s1 | 0% | x | x | x | x | x
CCCCC(=O)N1CCN(c2nc3ccc(Br)cc3s2)CC1 | 1% | 26* | -18% | x | -6% | 45*
O=S(=O)(Nc1cc(O)cc2cccnc12)c1ccc(Cl)s1 | x | -11 | x | 3.2µM* | x | -14
O=C(CSc1ncc2c(n1)-c1cc(Cl)ccc1N(Cc1ccccc1)S2(=O)=O)NCc1ccccc1 | -2% | x | x | x | x | x
O=C(Cc1ccc(Cl)cc1)NCc1ccccc1Cl | -2% | 50* | 4% | 3% | 0% | 115
COc1ccccc1-n1cnc2cc(NCc3ccccc3O)ccc21 | -7% | 22* | 3% | -10% | -7% | 70*
SMILES | Tb PYK inh | Cycloheximide cs | RE007 growth inh | Giardia FBPA inh | LmPK inh | Shiga toxin inh
O=C(c1ccco1)c1cn(Cc2ccccc2)c2ccccc12 | 4% | 38* | 5% | 0% | 1% | 77*
CN(C)Cc1c(C(=O)N/N=C/C=C/c2ccccc2)nnn1-c1nonc1N | 5% | 29* | -6% | 1% | -6% | -1
O=C(c1ccc(Br)o1)N1CCCc2ccccc21 | -5% | -2 | u | 5% | -11% | 4
COc1ccc(N2CCN(c3cc(C)c4ccccc4n3)CC2)cc1 | -1% | 7 | -21% | -1% | 11% | 2
CCCC(=O)Nc1nc2ccc(OC)cc2s1 | 0% | 75* | -21% | -6% | -6% | 104*
COc1ccc(-n2nc3c(c2NC(=O)CCCCl)CSC3)cc1 | -1% | 16* | -2% | -11% | 6% | 28
COc1ccccc1CNc1ncc(-c2ccc(F)cc2)n1C | 6% | 7.6* | -22% | -26% | -6% | 19
CCN1CCN(c2cc(-c3ccc(F)cc3)c3c(n2)CCCCCC3)CC1 | -6% | x | x | x | x | x
CN1CCN(c2ncc3nc(-c4cccc(C#N)c4)c(=O)n(C)c3n2)CC1 | x | x | x | -6% | x | x
Cc1cc(C(=O)N(C)Cc2ccc(Br)cc2)no1 | -4% | -3 | 18% | -1% | 3% | -10
COCCCN=C1NN=C(c2cc(C)n(-c3ccccc3)c2C)CS1 | -3% | 34* | -2% | -7% | 2% | 62*
CC(=O)Nc1ccc(/C=C2\CCc3ccccc3C2=O)cc1 | 1% | 23 | 3% | -8% | 2% | -4
CC(=O)OC[C@@H]1O[C@H](CCO/N=C\[C@@H](C)[C@H](OCc2ccccc2)C(C)C)C=C[C@@H]1OC(C)=O | x | x | x | -4%[12.9 µM] | x | x
CCOc1ccc(-c2cc3c(=O)n(Cc4nc(-c5ccc(OC(C)C)cc5)oc4C)ccn3n2)cc1Cl | -2% | x | x | x | x | x
c1ccc(Nc2ncnc3ccc(-c4cccnc4)cc23)cc1 | x | x | x | -7% | x | x
CCC12CN3CC(C)(CN(C1)C3c1c[nH]c3ccccc13)C2=O (centres undefined) | -6% | x | x | x | x | x
CC(C)(C)n1cnc2cc(NCc3cccs3)ccc21 | -6% | 30* | -8% | -7% | 0% | 120*
Cc1ccc2nc3ccc(N4CCCC4)nn3c(=O)c2c1 | -10% | 35* | 1% | -1% | -4% | 63
Nc1cc(N)nc(SCC(=O)Nc2ccc3c(c2)OCCCO3)n1 | -4% | 23* | -2% | 1% | 1% | 41
Cc1ccc2nc(NC(=O)CSc3cc(C)[nH]c(=O)n3)sc2c1 | 1% | x | x | x | x | x
